Whole data set: some 110,000 compounds, median “z-score” near -0.1, cut for the highest 2% near 2. For the sample, the highest values were picked, then their nearest neighbours and some compounds at random. Calls of active or inactive are those of the source.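 How the source made its calls: active means z-score in the third read window above 3 or below -3; inactive means the rest.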

Sequence of Metabotropic glutamate receptor 8 (Rattus norvegicus) (P70579 whole entry, looked up): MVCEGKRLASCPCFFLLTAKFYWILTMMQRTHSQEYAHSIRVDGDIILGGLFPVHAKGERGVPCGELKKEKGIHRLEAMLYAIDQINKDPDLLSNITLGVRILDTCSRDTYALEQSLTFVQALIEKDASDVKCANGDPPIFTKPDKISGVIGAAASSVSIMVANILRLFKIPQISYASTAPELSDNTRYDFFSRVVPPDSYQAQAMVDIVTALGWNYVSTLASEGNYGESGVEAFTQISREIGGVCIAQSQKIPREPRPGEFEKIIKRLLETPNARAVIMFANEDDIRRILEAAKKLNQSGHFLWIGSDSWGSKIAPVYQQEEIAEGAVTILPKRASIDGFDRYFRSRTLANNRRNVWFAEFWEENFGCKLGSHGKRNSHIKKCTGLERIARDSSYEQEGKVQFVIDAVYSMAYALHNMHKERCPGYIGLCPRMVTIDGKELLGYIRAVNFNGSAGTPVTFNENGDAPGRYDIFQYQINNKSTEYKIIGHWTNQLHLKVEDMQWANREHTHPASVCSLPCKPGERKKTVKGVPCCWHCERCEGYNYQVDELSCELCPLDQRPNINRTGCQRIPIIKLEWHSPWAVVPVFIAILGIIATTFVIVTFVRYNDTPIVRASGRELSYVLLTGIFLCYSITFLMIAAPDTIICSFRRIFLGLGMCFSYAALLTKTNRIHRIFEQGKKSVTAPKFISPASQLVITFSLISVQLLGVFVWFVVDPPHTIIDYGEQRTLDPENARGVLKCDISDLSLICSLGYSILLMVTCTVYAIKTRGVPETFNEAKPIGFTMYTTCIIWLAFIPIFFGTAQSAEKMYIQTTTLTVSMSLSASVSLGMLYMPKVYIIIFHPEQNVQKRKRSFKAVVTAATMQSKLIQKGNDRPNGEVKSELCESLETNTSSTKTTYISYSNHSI

The assay concerns the target Metabotropic glutamate receptor 8 (Rattus norvegicus) (UniProt P70579). Briefly: mGluR8 Gi/Go-coupled signaling modulation – cell-based, rat, thallium flux, HTS, primary screen (AID 488969). The note with it: HEK293 rat mGluR8, GIRK (G protein-gated inwardly rectifying potassium channel) thallium flux, FluoZin2; at 10 µM; stronger effect = higher value; submaximal glutamate (EC20) added with thallium.
Take `CCCCNC(=S)Nc1ccccc1F`: the z-score was determined as 0.54.
The same measure for `COc1cccc2c1OC[C@@H](CO)[C@H]2N(C)C(=O)Nc1ccc(Cl)cc1Cl`: 0.0803; for `CN(C)CCCN1C(=O)CSC1c1ccccc1` (stereo not given): -0.244.
For `CC1CCN(C(=O)CSc2nnc(CNC(=O)c3ccco3)o2)CC1`, the z-score worked out at 2.28.
Regarding `COCCN(C(=O)Cc1cccs1)C(C(=O)NCc1ccc(OC)cc1)c1ccc(OC)cc1` (stereo not given), the z-score was -0.202.
For the molecule `O=C(Cn1cccc1)N1CCN(c2ccc(F)cc2)CC1`, the z-score worked out at -0.241.
The same measure for `Cc1nc(=S)c2ccccc2[nH]1`: 1.49.
The figure for `Nc1nc2n(n1)C(c1ccco1)CC(c1ccc(Cl)c(Cl)c1)N2` (stereo not given) is 2.38.
The figure for `CO/N=C/NC(=O)c1c(OC)ccnc1Oc1cccc(C(F)(F)F)c1` is 0.0176; for `O=[N+]([O-])c1ccc(-c2nnc(CSc3nc(-c4ccccc4)nc4ccc(F)cc34)o2)cc1` it is 0.0904.
As for `O=c1c2c3c(sc2nc2n1CCCCC2)CCC3`, the z-score was -0.21.
Regarding `O=C(COC(=O)c1ccccc1C(=O)c1ccccc1)NCCc1ccc(Cl)cc1Cl`, the z-score is -0.0656.
The same measure for `Cc1ccc(C(=O)N2CC(C)OC(C)C2)c(Cl)c1` (stereo not given): -0.0463; for `COc1ccccc1C(=O)Nc1ccc(C)cc1C(=O)c1ccccc1`: -0.242.
Consider `O=C1C2C3C=CC(CC3)C2C(=O)N1/N=C/c1ccccc1O` (stereo not given), for which the z-score is -0.187.
The figure for `CSc1nnc(-c2ccccc2Cl)o1` is -0.168; for `CC(C)N1CC(C(=O)Nc2ccc(Br)c(Cl)c2)CC1=O` (stereo not given) it is 0.0942; for `CC(C)CCNC(=S)Nc1ccc([N+](=O)[O-])cc1` it is 1.2.
The same measure for `COc1ccccc1/C=C/C=N/N1CCN(Cc2ccc(Cl)cc2)CC1`: -0.494.
The figure for `Cc1ccc(C(=O)Nc2nnc(-c3ccco3)o2)cc1` is 0.435; for `O=C(Nc1nnc(CSCc2ccc(F)cc2)s1)c1ccc([N+](=O)[O-])cc1` it is 2.51; for `O=C(O)/C=C\C(=O)Nc1ccccc1F` it is 0.0594.
As for `Cn1ncc2c(=O)n(CC(=O)NC34CC5CC(CC(C5)C3)C4)cnc21`, the z-score is -0.265.
The molecule `O=C(Nc1ccc(N2CCCC2)c(Cl)c1)c1ccc2c(c1)OCCO2` yielded a z-score of 2.58.
The same measure for `O=C(Nc1cccc(C(=O)N2CCCC2)c1)c1ccccc1Cl`: -0.0275.
In the case of `COc1cc2c(cc1NC(=O)COc1ccccc1OC)oc1ccccc12`, the z-score was 5.54 (active).
Molecule `COc1ccc(OC)c(N(CC(=O)Nc2cccnc2)S(=O)(=O)c2ccccc2)c1` yielded a z-score of -0.398.
Regarding `CCC1(C)CC(c2csc(N)n2)CCO1` (stereo not given), the z-score stood at 2.98.
For `CCOC(=O)CC1C(=O)NCCN1Cc1cccc(OC)c1` (stereo not given), the z-score was -0.139.
The molecule `O=Cc1cn(-c2ccccc2)nc1-c1ccc2c(c1)OCCO2` yielded a z-score of -1.11.
Turning to `O=C(CN(Cc1ccc(F)cc1)C(=O)c1ccco1)NCc1ccc(F)cc1`, the z-score was -1.36.
`CCCNC(=O)C1CNc2ccccc2O1` (stereo not given) displayed a z-score of -0.2.
The figure for `CCOC(=O)c1sc(Nc2nc3c(F)cccc3s2)cc1C` is 0.23; for `N#Cc1c(/N=C/c2cc3ccccc3s2)sc2c1CCC2` it is -0.0332; for `CSCC[C@H](NC(=O)OC(C)(C)C)c1nnc(SCC(=O)N(C)C)o1` it is -0.106.
Take `Cc1nc2ccccc2c(=O)n1/N=C/c1ccncc1`: the z-score was found to be -0.171.
The same measure for `COc1ccc(C(C(=O)NC(C)(C)C)N(CC2CCCO2)C(=O)CCC(=O)Nc2cc(C)on2)cc1` (stereo not given): -0.202; for `O=C(NCCCc1ccccc1)Nc1cccc(Cl)c1`: 2.01.
The molecule `N#C/C(=C/c1cn(-c2ccccc2)nc1-c1cccc(S(=O)(=O)N2CCOCC2)c1)C(=O)NCc1ccco1` came in with a z-score of -0.112.
The figure for `Cc1ccc(C(=O)N/N=C(/CC(=O)c2cccs2)C(F)(F)F)cc1` is 7.05 (active); for `O=C(Nc1ccncc1)c1cccc(F)c1` it is 0.415; for `O=C(Nc1cc(C(F)(F)F)ccc1N1CCOCC1)c1cn2ccccc2n1` it is -0.314.
The molecule `O=C(CN(C(=O)Cn1nnc(-c2cccs2)n1)c1ccc2c(c1)OCCO2)NC1CCCCC1` had a z-score of -0.0843.
The same measure for `S=C(NCc1ccco1)N/N=C/c1ccccc1Cl`: 2.22; for `Cc1ccc(NC(=O)C(=O)NNC(=O)c2ccccc2C)cc1Cl`: -0.171.
With `O=C1CN(C(=O)CSc2nc3ccccc3c(=O)n2Cc2ccc(F)cc2)c2ccccc2N1`, the z-score is 3.79 (active).
In turn, `N#Cc1nc(-c2ccccc2)oc1NCC1CCCO1` (stereo not given) returned a z-score of -0.084.
The figure for `COc1cccc(/C=c2\s/c(=C/C(=O)c3ccc(C)cc3)[nH]c2=O)c1OC` is 1.51.
Take `CCCOc1ccccc1N/C(=N/c1nc(C)cc(C)n1)NC(=O)COc1ccc(OC)cc1`: the z-score is 0.266.
On to `NC(=O)C1CCN(c2ccc(C(F)(F)F)cc2[N+](=O)[O-])CC1`, for which the z-score was 0.0305.
`CCN(CC)C(=O)COc1ccc2oc(C)c(C(=O)OC)c2c1`: the z-score is 3.23 (active).
Take `CCOC(=O)c1ccccc1NC(=O)Cc1ccccc1OC`: the z-score is -0.663.
The same measure for `Cc1cc(C)cc(NC(=S)N=Nc2c(O)n(C)c3ccc(S(=O)(=O)N4CCOCC4)cc23)c1`: 0.616; for `CCOC(=O)c1c(-c2ccccc2)[nH]c2ccc(O)cc12`: -0.821; for `O=C(Nc1ccccc1C(=O)N/N=C/c1ccco1)c1ccc(Cl)cc1`: 0.162.
Take `CCc1cccc(CC)c1NC(=O)COC(=O)CCc1cc(OC)c(OC)c(OC)c1`: the z-score was -0.0755.
For the molecule `CC1CSc2ccccc2NC1=S` (stereo not given), the z-score is 3.72 (active).
`COc1ccc2nc(NC(C)=O)sc2c1` returned a z-score of -0.0562.
`CCOC(=O)C(NC(=O)c1ccccc1)(OCc1ccc(F)cc1)C(F)(F)F` (stereo not given) had a z-score of 0.14.
Molecule `Cc1cc(C)cc(NC(=O)CSc2nc3[nH]ncc3c(=O)[nH]2)c1` yielded a z-score of -0.54.
The same measure for `O=C(CSc1nnc2scc(-c3ccccc3)n12)Nc1nsc(-c2ccccc2)n1`: -0.713.
Regarding `Nc1ccc(S(=O)(=O)N2CCCC2)cc1`, the z-score was -0.115.
On to `O=C(C1CCCN(Cc2ccccc2)C1)N1CCCCC1` (stereo not given), for which the z-score was 0.122.
The figure for `CN(C)S(=O)(=O)c1ccc(NC(=O)/C=C/c2ccccc2Cl)cc1` is -0.0315; for `CCCC(=O)Nc1cc(C)c(NC(=O)C23CC4CC(CC(C4)C2)C3)cn1` it is 0.0448; for `S=C(Nc1ccccc1)c1ccccn1` it is 2.52.
`COc1cc(NC(=O)c2cc3sccc3n2C)cc(OC)c1` showed a z-score of -0.0259.
Take `O=c1[nH]c(CN2CCN(c3ccccc3)CC2)nc2ccccc12`: the z-score was determined as 0.214.
`CCC(C)NC(=O)/C(=C/c1ccco1)c1ccccc1` (stereo not given) registered a z-score of -0.109.
The same measure for `Cc1ccc(C)c(-c2cc(C(=O)NCc3cccs3)c3ccccc3n2)c1`: -0.0338; for `O=C(COC(=O)c1sc2ccccc2c1Cl)NC1CCCCC1`: -0.479.
With `O=C(NC(=S)Nc1cccc(Cl)c1N1CCCCC1)c1ccc2c(c1)OCCO2`, the z-score was 0.413.
The figure for `Cc1nc(CN2CCOCC2)cc(=O)[nH]1` is 0.197.
The same measure for `O=C(Nc1ncccn1)c1cc([N+](=O)[O-])cc([N+](=O)[O-])c1`: -0.131; for `CCOC(=O)Cn1c(=O)oc2cc(S(=O)(=O)Nc3ccc(N(CC)CC)cc3C)ccc21`: 2.74; for `Cc1ccc(C)c(N(CC(=O)NN=C2CCCCCCC2)S(C)(=O)=O)c1`: -0.202.
`CCOc1cc(CNCCSc2nnnn2C)cc(Br)c1OCc1ccccc1`: the z-score was found to be 2.3.
Regarding `CC1=CC(C)(C)n2c(O)c(N=NC(N)=S)c3cccc1c32`, the z-score turned out to be 2.69.
With `COc1ccc(C2SCC(=O)N2CC23CC4CC(CC(C4)C2)C3)cc1` (stereo not given), the z-score was -0.23.
The same measure for `COc1ccc(NCC(=O)Nc2ccccc2C#N)cc1Cl`: -0.204.
The molecule `CCN(CC)S(=O)(=O)c1csc(C(=O)NC2CCCCC2)c1` yielded a z-score of 0.101.
The figure for `O=S(=O)(c1ccccc1)n1c(C(O)c2ccccn2)cc2ccccc21` (stereo not given) is 0.524; for `C/C(=N\NC(=S)NC(C)C)c1ccc(Cl)s1` it is 5.46 (active).
The same measure for `CCCc1cc(-c2nc(-c3ccc(Br)cc3)cs2)ccn1`: 0.0465; for `CC(=O)c1ccc(OC(=O)C2CC(=O)N(c3cccc(C)c3)C2)cc1` (stereo not given): -1.58.
The same measure for `CC(C)(C)C(=O)NC(=S)NCc1ccccc1`: -0.201; for `CC(=O)CN1Cc2ccccc2/C1=N\C(=O)Nc1ccccc1`: 3.19 (active).
Molecule `CCC(C)NC(=O)CSc1nc2c(sc3ccccc32)c(=O)n1CCCN1CCOCC1` (stereo not given) displayed a z-score of 0.452.
As for `Cc1ccc(Cc2cnc(NC(=O)c3ccco3)s2)cc1`, the z-score was -0.555.
In the case of `Cc1ccc(-n2c(N)c(C(=O)NCc3cccnc3)sc2=S)cc1`, the z-score was 0.285.
Take `COc1cc(OC)c2nc(C)c3c(c2c1)N(c1ccc(O)cc1)CC3`: the z-score was 3.3 (active).
`CC1SC(c2ccc(Cl)cc2Cl)NC1=O` (stereo not given) yielded a z-score of -0.0303.
Molecule `N#C/C(=C\c1ccc(OC(=O)c2ccccn2)cc1)C(N)=O` came in with a z-score of -0.197.
Take `CCCCP(=O)(CCCC)CCP(=O)(c1ccccc1)c1ccccc1`: the z-score stood at -0.667.
In the case of `Cc1ccc(S(=O)(=O)N2CCCCC2)cc1NC(=O)COC(=O)C1CC2C=CC1C2` (stereo not given), the z-score came out at 2.38.
The figure for `OCc1cn(-c2ccccc2)nc1-c1ccc(-c2nn(-c3ccccc3)cc2CO)cc1` is 0.428; for `O=C(CN1C(=O)c2ccccc2C1=O)N1CCN(c2ccccn2)CC1` it is -0.293.
The same measure for `COc1ccc(/C=N/NC(=O)C(=O)Nc2ccccn2)cc1OC`: 0.813; for `Cc1ccccc1-c1nnc(Cc2ccccc2)o1`: -0.211; for `CCSc1nnc(NC(=O)C(Cc2ccccc2)n2cccc2)s1` (stereo not given): 4.24 (active).
`Clc1ccc2c(NNc3ccccc3Cl)ccnc2c1`: the z-score worked out at -0.353.
Take `CC(C)c1ccc(OCC(=O)N(Cc2ccccc2)c2ccccn2)cc1`: the z-score is -0.499.
Turning to `CCOc1ccc(NC(=O)NCCCSC2CCCCC2)cc1`, the z-score is 0.197.
As for `Brc1ccc(-c2nnc3c4ccccc4nc(N4CCOCC4)n23)cc1`, the z-score is 4.42 (active).
The same measure for `CC1=NN(C(N)=S)C(=O)C1N=Nc1c(C)cc(C)cc1C` (stereo not given): 0.119.
Regarding `CC(C)(C)CC(=O)NC(=S)Nc1ccccc1C(F)(F)F`, the z-score was determined as 0.863.
With `O=C(c1cc2sccc2n1Cc1ccccc1)N1CCCc2ccccc21`, the z-score was -0.795.
`CC1(C(=O)NC23CC4CC(CC(C4)C2)C3)CC1(Cl)Cl` (stereo not given) yielded a z-score of -0.368.
With `CC(CN1CCCCC1)OC(=O)c1ccc(Cl)cc1Cl` (stereo not given), the z-score amounted to 2.27.
The molecule `Cc1ccc(Nc2n[nH]c(C)c2[N+](=O)[O-])cc1` had a z-score of -0.101.

These data come from PubChem BioAssay AID488969 (Vanderbilt High Throughput Screening Facility, 2010).
